Compound activity: PubChem, National Center for Advancing Translational Sciences (NCATS)
The list is not random: actives were taken first. Their share in the collection is about 4.3%.
MCF10A rerep: induces DNA re-replication in MCF 10a normal breast cells; MCF 10A DNA re-replication, Hoechst nuclear intensity, 48 h; Potency, µM (series often up to 46.1 µM), inactives show at the top dose activity, positive = re-replication, actives largely listed as activators; hit rate 2.9% among 350,000; AID 624296; also: potency is read from the fitted curve at half-maximal effect; % of control where 0% means no effect; nearly all actives have a fitted effect of over 50% in size
uPA generation: blocks generation of uPA at the cell surface; cell surface uPA generation assay, qHTS; hit rate 0.31% among 330,000; AID 540303; Potency, µM (doses to about 38.3 µM), for the others: at the top dose activity change, negative = inhibition, actives largely listed as inhibitors; active = well fitted inhibition curve with a large enough effect; inconclusive = small, poorly fitted or top-dose-only effect; inactive = no such curve, though single readings can be large or run the other way; tested in mouse RAW 264.7 cells; also: potency is read from the fitted curve at half-maximal effect; % is scaled to controls: 0 for no effect and ±100 for the full control effect; nearly all actives have a fitted effect of over 55% in size
Giardia kill: kills Giardia lamblia. Giardia lamblia trophozoite viability. activity change, % at 7.66 µM, hits read low. hit rate 0.15% among 340,000; in the data active = activity change below about -80%; inconclusive = between about -30% and that limit;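 also: parasites exposed to compound for two days anaerobically before the ATP read; % is scaled to controls: 0 for no effect and ±100 for the full control effect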
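Trophozoite viability was measured as ATP-dependent luminescence, read 15-30 min after reagent addition. Before that, parasites at 100 cells/well were exposed to compounds for 48 h, anaerobically, at 37 deg C.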
SW480 rerep: induces DNA re-replication in SW480 colon adenocarcinoma cells; SW480 DNA re-replication, Hoechst DNA content imaging, 48 h; AID 624297; hit rate 1.8% among 340,000; Potency, µM (highest dose often 46.1 µM), without a hit: at the top dose re-replication activation, hits mostly activators; also: potency is read from the fitted curve at half-maximal effect; % of control where 0% means no effect; nearly all actives have a fitted effect of over 55% in size
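SW480 cells exposed to compounds for 48 hr at 37 C, 5% CO2, then Hoechst-stained 40 min. Nuclear DNA content imaged by fluorescence scanning (405 nm excitation, 500-530 nm emission); re-replication scored as increased high-intensity nuclei.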
* = called active by the depositor; ? = inconclusive; nt = no result given; [ ] = remark or other dose. Unless noted, calls follow the shape of the dose curve; as a rule, active = well fitted activation curve with a large enough effect; inconclusive = small, poorly fitted or top-dose-only effect; inactive = no such curve, though single readings can be large or run the other way.

SMILES | MCF10A rerep | uPA generation | Giardia kill | SW480 rerep
COc1ccc(CC(=O)NCCS(=O)(=O)N2CCN(c3ccc(F)cc3)CC2)cc1OC | -2.0% | -2.4% | 6.4 | -3.1%
Nc1ccc2c(c1)C(=O)C(=O)c1ccccc1-2 | ? | -10.0% | 11.7 | 3.66µM*
Cn1c(CCN2CCN(c3ccccn3)CC2)nc2cc(NS(=O)(=O)c3ccccc3)ccc21 | 23.1µM* | -17.0% | -18.4 | ?
Cc1cc(C)c2c(N)c(C(=O)N/N=C/c3ccccc3)sc2n1 | 9.2µM* | 7.0% | 0.9 | 13µM*
NS(=O)(=O)c1ccc(N2N=C(c3ccccc3)CC2c2ccccc2Br)cc1 (configuration not stated) | ? | -7.3% | 23.1 | 11.6µM*
CCN(CC)c1ccc(/C=C2/SC(=O)N(C(C)C)C2=O)o1 | ? | -11.5% | -11.7 | 5.17µM*
O=C(NC(=S)Nc1ccccc1N1CCCC1)c1ccc(-c2cccc([N+](=O)[O-])c2)o1 | 4.2% | nt | 2.8 | 20.6µM*
CCOc1ccccc1N1CCN(C(=O)c2cc(-c3cc(OC)ccc3OC)nc3ccccc23)CC1 | ? | -6.8% | ? | ?
O=C(COc1ccc(Cl)c(Cl)c1)NN1C(=O)C2C(C1=O)C1C=CC2C12CC2 (configuration not stated) | 21.9% | 7.1% | 17.6 | 1.03µM*
CCC(C)Sc1cccc(-c2nc3ccc(C)cn3c2NCc2ccccc2)c1 (configuration not stated) | 11.6µM* | ? | 3.1 | ?
O=C1N=C2N(CCN3CCCCC3)c3ccccc3N2/C1=C\c1ccc([N+](=O)[O-])s1 | 18.4µM* | 0.6% | -19.2 | ?
Cc1cccc(N2CCN(C(=S)Nc3ccc4nc(N5CCN(C)CC5)cc(C)c4c3)CC2)c1C | 0.1% | 1.8% | -81.9* | -2.7%
N#CN=c1snc(-c2ccccc2Cl)n1-c1ccc(F)cc1 | nt | nt | 6.7 | nt
COc1ccc(CCn2c(C3CCCCC3)nc3c(c(=O)c4ccccc4n3C)c2=O)cc1 | 3.66µM* | ? | -13.7 | -22.0%
COc1ccc(C2=Nn3c(nnc3-c3ccncc3)SC2)cc1OC | ? | nt | 2.7 | 16.4µM*
CCc1nnc(NC(=O)CSc2nnc(-c3ccncc3)n2C)s1 | -1.5% | 0.7% | 9.6 | -1.8%
CCn1nc(NC(=O)COC)c2cc3cccc(C)c3nc21 | -0.4% | -5.6% | 14.8 | ?
Cc1ccc(C)c(NC(=O)CSc2nc3nc(-c4cccs4)cc(C(F)(F)F)c3c(=O)[nH]2)c1 | 20.6µM* | -6.4% | -20.9 | -3.4%
CCOC(=O)C(=NC(C)(C)C)NNc1cc(Cl)ccc1Cl | ? | 5.7% | 7.5 | -0.8%
COc1ccc2c(C#N)c3ccccn3c2c1 | 23.1µM* | -2.4% | 1.9 | ?
Cc1ccc(Nc2c(-c3ccc(N4CCOCC4)cc3)nc3cnccn23)cc1 | 18.4µM* | -2.0% | 1.8 | ?
O=C(Nc1ccc(Br)c2ccccc12)c1ccc2ccccc2c1O | 3.26µM* | ? | 11.5 | 2.2%
CC(OC(=O)CCOc1ccccc1)C(=O)Nc1ccc(Cl)cn1 (configuration not stated) | 16.4µM* | -13.0% | -7.0 | ?
CCN(Cc1ccccc1)C(=O)C1CCN(CC2CC=CCC2)CC1 (configuration not stated) | 22.3% | 1.0% | 12.6 | -0.3%
CC(C)C[C@H]1CNC(=S)N1CC1CCN(CCCC2CCCCC2)CC1 | ? | ? | -26.9 | -1.6%
SMILES | MCF10A rerep | uPA generation | Giardia kill | SW480 rerep
CC1CCCN(C(=O)C2CCN(S(=O)(=O)c3cccs3)CC2)C1 (configuration not stated) | 0.5% | -3.5% | 1.7 | -3.9%
CCOC(CN1CCN(CC(C)C(=O)c2ccccc2)CC1)c1ccccc1 (configuration not stated) | 24.9% | nt | nt | -2.8%
CCc1cccc(NC(=O)CSc2nc3ccccc3nc2N2CCCCC2)c1 | nt | nt | 2.9 | nt
OCCNc1nc(-c2ccccc2)c2cc(Br)ccc2n1 | ? | ? | 9.4 | ?
COc1cc(-c2noc(C)c2C#Cc2ccsc2)cc(OC)c1OC | ? | 2µM* | ? | ?
O=C(NCc1nnc(SCc2ccc(C(F)(F)F)cc2)n1-c1ccccc1)C12CC3CC(CC(C3)C1)C2 | 16.4µM* | 3.6% | -3.3 | 5.1%
CCc1ccc(-c2cc(C(F)(F)F)n3nc(C(=O)Nc4cnn(Cc5ccccc5C)c4)cc3n2)s1 | ? | nt | -7.5 | 23.5%
O=[N+]([O-])c1ccc(N/N=C/c2cccc(O)c2O)c(S(=O)(=O)N2CCOCC2)c1 | 21.6% | ? | ? | 4.11µM*
CC1CN=C(c2ccccc2)O1 (configuration not stated) | -1.0% | 4.4% | -4.4 | 1.1%
Cc1cc(N2CCN(C)CC2)nc2ccc(NC(=S)N3CCCCCC3)cc12 | ? | ? | 34.4 | 14.4%
COc1ccc(Sc2nc(-c3ccccn3)ncc2OC)cc1 | ? | 1.4% | 12.0 | 9.2µM*
C=C1CCN(C(CC(C)C)C(=O)Nc2nc3ccc(Cl)cc3s2)S(=O)(=O)c2ccccc21 (configuration not stated) | nt | nt | -8.1 | nt
CCOC(=O)c1c(CC(C)C)csc1/N=C/C1C(=O)CCCC1=O | ? | -3.5% | -12.4 | 16.4µM*
COc1ccc(C(C[N+](=O)[O-])c2c(-c3ccccc3)cc3ccccn23)cc1 (configuration not stated) | 18.4µM* | -12.9% | 6.6 | ?
CN(C)CCCN1C(=O)c2cccc3cccc(c23)C1=O | -4.5% | -8.9% | 7.3 | ?
Cc1cnc(C(=O)N2CCc3c([nH]c4ccccc34)C2c2ccc(F)cc2)cn1 (configuration not stated) | 3.5% | -2.1% | 24.6 | 12.9%
CCCCNC(=O)Cn1c(SCc2cccc(F)c2)nc2ccncc21 | nt | nt | -10.7 | nt
COc1[nH]c(/N=C/c2ccco2)c(C#N)c1C#N | nt | nt | -22.9 | nt
CC1(C)Cc2c(C#N)c(NCCO)nc(-c3ccco3)c2CO1 | 23.1µM* | -5.5% | 2.4 | 18.4µM*
